From PubChem
GLP-1R agonist: activates the human GLP-1 receptor. P43220. AID 624172. Potency, µM (series often up to 45.6 µM), most hits filed as activators. HEK293 GLP-1R CRE-luciferase, luminescence, 4-6 h; cells express a hypersensitive GLP-1R form. 380,000 compounds, 0.007% hits
Target sequence (P43220 whole entry, looked up): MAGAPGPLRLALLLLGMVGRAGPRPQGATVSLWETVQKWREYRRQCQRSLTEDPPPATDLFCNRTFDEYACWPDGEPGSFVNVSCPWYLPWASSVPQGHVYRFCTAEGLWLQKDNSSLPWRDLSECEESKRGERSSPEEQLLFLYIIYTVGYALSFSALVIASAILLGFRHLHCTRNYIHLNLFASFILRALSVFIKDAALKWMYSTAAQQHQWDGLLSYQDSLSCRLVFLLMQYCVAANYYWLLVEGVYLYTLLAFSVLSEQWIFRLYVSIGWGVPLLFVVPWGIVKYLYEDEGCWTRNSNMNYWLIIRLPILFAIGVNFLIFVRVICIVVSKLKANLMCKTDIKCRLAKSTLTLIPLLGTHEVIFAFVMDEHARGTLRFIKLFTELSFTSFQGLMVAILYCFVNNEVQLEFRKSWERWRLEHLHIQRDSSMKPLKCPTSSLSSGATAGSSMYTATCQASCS
GLP1R inv ag: acts as inverse agonist at human GLP-1 receptor. 410,000 compounds, 1.6% hits. P43220. Potency, µM (titrated, usually from 38.3 µM), most hits filed as inhibitors. HEK293 GLP-1R CRE-luciferase, luminescence, 24 h; GLP-1R form is constitutively active; also: nearly all actives have a fitted effect of over 55% in size
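Stable HEK293 clone (constitutively active GLP-1R + cAMP-response luciferase); 200 cells/uL plated, 12 h pre-culture, compound 24 hr, 37 deg C/5% CO2; detection reagent 12 min RT; luminescence.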
GLP1R cytotox: cytotoxic in the GLP-1 receptor inverse agonist counter-screen; Potency, µM (highest dose often 38.3 µM), actives largely listed as inhibitors; HEK293 cAMP-luciferase reporter cells, luminescence, 24 h; AID 624418; 410,000 compounds, 0.13% hits;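 also: loss of luciferase light is scored as toxicity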
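A 23 nL compound transfer followed 12 hours of cell culture at 37 deg C; exposure then lasted 24 hr. Luciferase assay detection reagent was dispensed and plates read for luminescence after a 12 min room-temperature wait.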
D3 antag: antagonists of human D3 dopamine receptor | D3R cells, DiscoveRx beta-arrestin luminescence, antagonist mode; active compounds read low | max response, negative = inhibition, % | AID 652054 | 360,000 compounds, 2.5% hits; in the data active = max response below about -50%; inconclusive = no clear call, values can overlap the other calls
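Cells expressing the human receptor were seeded at 1500 cells/well, incubated overnight at 37 degrees C in 5% CO2, then exposed to library compounds with dopamine controls for 90 minutes at 37 degrees C before luminescent detection.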
ClpP mod: qHTS Assay for Activators of ClpP; purified B. subtilis ClpP, FRET peptide cleavage, 20 min; AID 651965, 2013; ATP-dependent Clp protease proteolytic subunit (Bacillus subtilis (strain 168)), P80244; Potency, µM (series often up to 57.5 µM); 340,000 compounds, 1.9% hits; active = well fitted falling curve with a large enough effect; inconclusive = small, poorly fitted or top-dose-only effect; inactive = no such curve, though single readings can be large or run the other way; also: the source files actives as falling curves though it sought activators and does not explain the sign; nearly all actives have a fitted effect of over 65% in size
Target sequence (P80244 whole entry, looked up): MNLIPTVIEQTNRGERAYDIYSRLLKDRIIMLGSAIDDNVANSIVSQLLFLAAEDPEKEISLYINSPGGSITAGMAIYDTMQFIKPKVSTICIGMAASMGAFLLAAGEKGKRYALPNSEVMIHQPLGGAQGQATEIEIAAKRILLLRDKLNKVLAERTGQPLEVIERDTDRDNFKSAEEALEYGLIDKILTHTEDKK
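Buffer: 100 mM Tris/HCl pH8, 100 mM KCl, 0.05% low protease BSA, 2.5% glycerol, 0.01% Tween-20. ClpP 10 microg/mL final; 20 min RT; delta FRET normalized to ADEP and DMSO controls.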
DRD3 agonist: D3 dopamine receptor (human) agonism; P35462; D3R DiscoveRx beta-arrestin cells, luminescence, 90 min; max activation, %; 410,000 compounds, 0.58% hits; AID 652048; in the data active = max activation above about 30%
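Cells at 1500/well, incubated overnight, then treated with pinned compounds (dopamine as control) for 90 min at 37 degrees C. DiscoveRx reagent added for 30 - 60 minutes at room temperature; luminescence read.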
Each line names hits and unclear results; the compound was inactive in the other large screens; ! = a repeat was not active. This is a sample that favours compounds with a hit; in the whole collection about 5.7% have one here. Unless noted, calls follow the shape of the dose curve; as a rule, active = well fitted curve in the direction sought with a large enough effect; inconclusive = small, poorly fitted or top-dose-only effect, or another doubt; inactive = no such curve, though single readings can be large; an effect the other way counts as inactive or inconclusive.

CC(C)(C)c1ccc(OCC(O)CN2CCc3ccccc3C2)cc1 (stereo not drawn)	GLP1R inv ag inconclusive, GLP1R cytotox inconclusive, D3 antag -119.2
CC1(C(=O)NC2CCCCCC2)CCN1C(=O)C1(c2ccccc2)CC1 (stereo not drawn)	GLP1R inv ag inconclusive
O=C(CCN1C(=O)c2cccc3cccc(c23)C1=O)NCC1CCCO1 (stereo not drawn)	none (no result: ClpP mod)
COc1ccccc1C(=O)N1CCC(C(=O)c2ccc(F)cc2)CC1	D3 antag -70.2
Cc1ccc(NC(=O)CSc2nnc(Cc3csc(C)n3)o2)cc1	none
O=C(c1nnc(Cc2ccc(Cl)cc2)o1)N1CCOCC1	none
CCOCCc1nnc(NC(=O)Cc2ccccc2)s1	none
COc1ccc(N2CCN(CC(O)COc3ccccc3[N+](=O)[O-])CC2)cc1 (stereo not drawn)	D3 antag -54 (no result: ClpP mod)
CCOC(=O)/C(=C\c1ccccc1)NC(=O)c1ccccc1	none
Cc1ccc(O)c(CC(C)C)n1	ClpP mod 3.5µM
CC(C)OC(=O)CSc1nc(Cc2ccccc2)nc2ccccc12	GLP1R inv ag 12.6µM
Clc1ccccc1C1=Nn2c(nnc2-c2ccncc2)SC1	GLP1R inv ag 1.1µM
CCC(CC)C(=O)Nc1ccc2nc(SCC(=O)N3CCCC3)sc2c1	none (no result: GLP-1R agonist, D3 antag)
COc1cc(CCc2ccccc2)c(C(=O)O)c(O)c1C/C=C(/C)CCC=C(C)C	GLP1R inv ag inconclusive, GLP1R cytotox inconclusive, ClpP mod inconclusive
CCC(C)n1c(=N)c(C(=O)NCc2ccco2)cc2c(=O)n3cc(C)ccc3nc21 (stereo not drawn)	none (no result: D3 antag)
COC(=O)c1[nH]c2cc(OC)ccc2c1NC(=O)CCN1CCN(Cc2ccc3c(c2)OCO3)CC1	D3 antag -81, ClpP mod inconclusive
COc1ccc(C(C(=O)Nc2ccc3c(c2)OCCO3)n2c(=O)c(-c3cc4ccccc4[nH]3)nc3ccccc32)cc1 (stereo not drawn)	GLP1R inv ag inconclusive (no result: GLP-1R agonist)
O=C(CN1C(=O)COc2ccccc21)NCCN1CCC(Cc2ccccc2)CC1	GLP1R cytotox inconclusive, D3 antag -57
Cc1ccc(CNC(=O)c2c(O)nc3ccccn3c2=O)cc1	none (no result: D3 antag)
N/C(=N\OC(=O)c1ccc(=O)n(Cc2ccccc2)c1)c1ccccn1	ClpP mod 28µM
Cc1ccc2nc(CS)[nH]c2c1	none (no result: GLP-1R agonist, GLP1R inv ag, GLP1R cytotox, D3 antag, DRD3 agonist)
C[C@@H]1CN([C@H](C)CO)C(=O)CCCn2nncc2CO[C@H]1CN(C)S(=O)(=O)c1ccc(Oc2ccccc2)nc1	none
CCOC(=O)C1CCN(Cc2ccc(C(=O)OC)cc2)CC1	D3 antag -52.8
CCC(C)(C)NC(=O)c1ccc2c(c1)N(CC(=O)NC1CCCC1)C(=O)C(C)(C)O2	D3 antag -62.5 (no result: ClpP mod)
O=[N+]([O-])c1ccc(CN2CCN(Cc3c[nH]c4ccccc34)CC2)cc1	GLP1R inv ag inconclusive, D3 antag inconclusive (no result: ClpP mod)
NC(=S)N/N=C/c1ccc(C23CC4CC(CC(C4)C2)C3)cc1	GLP1R inv ag inconclusive, GLP1R cytotox inconclusive, D3 antag -88.8 (no result: ClpP mod)
COc1ccc(OC)c(Nc2c3c(nc4ccccc24)CCC3)c1	GLP-1R agonist inconclusive, GLP1R inv ag inconclusive, GLP1R cytotox inconclusive
O=[N+]([O-])c1ccccc1OCC(O)CN1CCN(CC(O)COc2ccccc2[N+](=O)[O-])CC1 (stereo not drawn)	D3 antag -93
N/C(=N\OC(=O)Cc1cccc2ccccc12)c1ccccn1	GLP1R inv ag inconclusive, GLP1R cytotox inconclusive
Cc1cc(N2CCOCC2)nc2ccc(NC(=O)CCC(=O)N3CCN(c4ccccc4)CC3)cc12	none (no result: ClpP mod)
Cc1cccc(NC(=O)c2cnc3sccn3c2=O)n1	none
COC(=O)/C=C1\OCc2c(F)cccc21	none (no result: GLP-1R agonist)
O=C(COC(=O)CN1C(=O)C2CCCCC2C1=O)NNC(=O)c1ccc(Cl)cc1 (stereo not drawn)	D3 antag -75
Cn1c(=O)oc2cc(S(=O)(=O)N3CCCC(C(=O)N4CCN(c5cccc(Cl)c5)CC4)C3)ccc21 (stereo not drawn)	none (no result: D3 antag)
CN1CCN(c2ccc(NC(=O)CSc3nnnn3-c3ccccc3Cl)cc2)CC1	GLP1R inv ag 5µM
CC1(C)Cc2c(c(N3CCOCC3)nc3snc(N)c23)CO1	GLP1R inv ag 4µM
c1ccc(-c2nc(-n3nc4ccccc4n3)nc3ccccc23)cc1	GLP1R inv ag inconclusive, ClpP mod 35.5µM
O=S(=O)(c1cccnc1)N1CCN(c2nc(-c3cccs3)nc3ccccc23)CC1	ClpP mod 32µM (no result: GLP-1R agonist, GLP1R inv ag, GLP1R cytotox, D3 antag, DRD3 agonist)
COc1cc(-c2nc(-c3ccccc3)c(-c3cccs3)[nH]2)cc(OC)c1O	GLP1R inv ag inconclusive, ClpP mod 28µM
c1ccc(-c2csc(Nc3cccnc3)n2)nc1	D3 antag inconclusive
Cc1nc2c(C(=O)NC(C)c3ccccc3)cnn2c(C)c1Cc1ccccc1 (stereo not drawn)	GLP1R inv ag inconclusive, ClpP mod 32µM (no result: GLP-1R agonist, D3 antag)
Cc1onc(-c2ccccc2)c1C(=O)Nc1nc(-c2cc(F)ccc2F)cs1	none
CCCCC(=O)N(C)c1c(C)nc2ccc(C(=O)N3CCNC(=O)C3)cn12	none
CC1(C(=O)OCC(=O)N2c3ccccc3Sc3ccccc32)CC1(Cl)Cl (stereo not drawn)	GLP1R inv ag 11µM
O=C(NCc1ccc(Cl)cc1)c1cc(S(=O)(=O)N2CCCCC2)c[nH]1	GLP1R inv ag inconclusive, D3 antag -53.6
O=C(CCCc1ccccc1)Nc1cccc(C(=O)O)c1	GLP1R inv ag 2µM (no result: ClpP mod)
CCOC(=O)CSCc1c(C#N)c2ccccc2n1C	D3 antag -52
COc1cccc(C2CC(=O)Nc3c2c(=O)nc2c(C)cccn32)c1OC (stereo not drawn)	none (no result: GLP-1R agonist, D3 antag)
CCN(Cc1cc(=O)oc2cc(C)ccc12)c1ccccc1	GLP1R inv ag 10µM
O=C1CCN(Cc2ccccc2)C=C1C(=O)c1ccccc1	DRD3 agonist 47.4
CC(=O)O[C@]1(C(C)=O)CC[C@H]2[C@@H]3C=C(Cl)C4=CC(=O)[C@@H]5C[C@@H]5[C@]4(C)[C@H]3CC[C@@]21C	D3 antag -84.9!
O=C(c1cnn(C(=O)COc2ccc(Cl)cc2)c1)c1ccccc1O	none
C/C(=N\NC(=O)c1ccccc1O)C1C(=O)c2ccccc2C1=O	none
Cc1nn2c(N3CCN(C)CC3)cc(C(C)(C)C)nc2c1-c1ccccc1	GLP-1R agonist inconclusive, GLP1R inv ag 7.1µM, GLP1R cytotox inconclusive (no result: ClpP mod)
CCN(CC)S(=O)(=O)c1ccc2c(c1)N(CC(=O)NCCCN1CCN(c3cc(Cl)ccc3C)CC1)C(=O)CO2	GLP1R inv ag 11.2µM, GLP1R cytotox inconclusive (no result: D3 antag)
O=C(CSc1nc2c([nH]c3ccccc32)c(=O)n1-c1ccc(Cl)cc1)NCC1CCCO1 (stereo not drawn)	ClpP mod inconclusive (no result: D3 antag)
